# Values joined by “and” are separate entries in the source; they are usually repeats but may differ in a detail not shown here. Equal entries are not always repeated. The campaign covered roughly 5,500 compounds. About 2,000 (36%) were called active. Inconclusive results (about 18%) are left out. No stated cut-off is given here; in the data, active means normalized growth mostly below about 0.91 (no sharp cut-off); inconclusive means no clear call, values can overlap the other calls; inactive means mostly above about 0.92. The list shows a part of the results.
# Assay: chemical genetic growth profiling, strain panel (AID 1159580);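 further: tested at 20 µM; growth read once vehicle control cultures reached saturation at 30 °C; 1 = growth at the plate median or of vehicle wells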
# Conditions: S. cerevisiae deletion strains, growth OD
# [1] = locus YAL013W, strain DEP1, stronger effect = lower value
# [2] = locus YDR150W, strain NUM1, stronger effect = lower value
# [3] = locus YGR229C, strain SMI1, stronger effect = lower value
# [4] = locus YJR075W, strain HOC1, stronger effect = lower value
# [5] = locus YNL153C, strain GIM3, stronger effect = lower value
# [6] = locus YNL322C, strain KRE1, stronger effect = lower value
# [7] = locus YPL241C, strain CIN2, stronger effect = lower value
smiles,measurement,setting,value
O=C(OCCNc1ccc([N+](=O)[O-])cn1)c1ccc([N+](=O)[O-])o1,normalized growth,[1],0.848 (active)
same,normalized growth,"locus YAR019C, strain CDC15, stronger effect = lower value",0.898 (inactive)
same,normalized growth,"locus YBL105C, strain PKC1, stronger effect = lower value",0.927 (inactive)
same,normalized growth,"locus YBR135W, strain CKS1, stronger effect = lower value",0.922 (inactive)
same,normalized growth,"locus YBR136W, strain MEC1, stronger effect = lower value",0.919 (inactive)
same,normalized growth,"locus YBR160W, strain CDC28, stronger effect = lower value",0.92 (inactive)
same,normalized growth,"locus YBR229C, strain ROT2, stronger effect = lower value",0.816 (active)
same,normalized growth,"locus YCL061C, strain MRC1, stronger effect = lower value",0.86 (active)
same,normalized growth,"locus YDL017W, strain CDC7, stronger effect = lower value",0.932 (inactive)
same,normalized growth,"locus YDL028C, strain MPS1, stronger effect = lower value",0.917 (inactive)
same,normalized growth,"locus YDL101C, strain DUN1, stronger effect = lower value",0.947 (inactive) and 0.908 (inactive)
same,normalized growth,"locus YDL108W, strain KIN28, stronger effect = lower value",0.922 (inactive)
same,normalized growth,"locus YDL132W, strain cdc53, stronger effect = lower value",0.888 (active)
same,normalized growth,"locus YDL134C, strain PPH21, stronger effect = lower value",0.961 (inactive)
same,normalized growth,"locus YDL214C, strain PRR2, stronger effect = lower value",0.742 (inactive)
same,normalized growth,"locus YDR052C, strain DBF4, stronger effect = lower value",0.81 (active)
same,normalized growth,"locus YDR054C, strain cdc34, stronger effect = lower value",0.898 (inactive)
same,normalized growth,[2],0.866 (inactive)
same,normalized growth,"locus YDR226W, strain ADK1, stronger effect = lower value",0.887 (active)
same,normalized growth,"locus YDR477W, strain SNF1, stronger effect = lower value",0.829 (inactive)
same,normalized growth,"locus YEL061C, strain CIN8, stronger effect = lower value",0.931 (inactive)
same,normalized growth,"locus YER123W, strain YCK3, stronger effect = lower value",0.673 (inactive)
same,normalized growth,"locus YER133W, strain GLC7, stronger effect = lower value",0.771 (inactive)
same,normalized growth,"locus YFL009W, strain cdc4, stronger effect = lower value",0.903 (inactive)
same,normalized growth,"locus YFL029C, strain CAK1, stronger effect = lower value",0.894 (inactive)
same,normalized growth,"locus YFR003C, strain YPI1, stronger effect = lower value",0.924 (inactive)
same,normalized growth,"locus YFR019W, strain FAB1, stronger effect = lower value",0.583 (active)
same,normalized growth,"locus YFR028C, strain CDC14, stronger effect = lower value",0.91 (inactive)
same,normalized growth,"locus YGR040W, strain KSS1, stronger effect = lower value",0.735 (inactive)
same,normalized growth,"locus YGR052W, strain FMP48, stronger effect = lower value",0.735 (inactive)
same,normalized growth,"locus YGR078C, strain PAC10, stronger effect = lower value",0.786 (active)
same,normalized growth,"locus YGR092W, strain DBF2, stronger effect = lower value",0.17 (active)
same,normalized growth,[3],0.979 (inactive)
same,normalized growth,"locus YHR030C, strain SLT2, stronger effect = lower value",0.885 (inactive) and 0.148 (active)
same,normalized growth,"locus YHR079C, strain IRE1, stronger effect = lower value",0.67 (inactive)
same,normalized growth,"locus YHR082C, strain KSP1, stronger effect = lower value",0.914 (inactive)
same,normalized growth,"locus YHR087W, strain rtc3, stronger effect = lower value",0.744 (active)
same,normalized growth,"locus YHR205W, strain SCH9, stronger effect = lower value",0.663 (inactive)
same,normalized growth,"locus YIL147C, strain SLN1, stronger effect = lower value",0.931 (inactive)
same,normalized growth,"locus YJL095W, strain BCK1, stronger effect = lower value",0.677 (inactive)
same,normalized growth,"locus YJL128C, strain PBS2, stronger effect = lower value",0.895 (inactive)
same,normalized growth,"locus YJL157C, strain FAR1, stronger effect = lower value",0.788 (inactive)
same,normalized growth,"locus YJL187C, strain SWE1, stronger effect = lower value",0.86 (active)
same,normalized growth,"locus YJR016C, strain ILV3, stronger effect = lower value",0.942 (inactive)
same,normalized growth,"locus YJR043C, strain POL32, stronger effect = lower value",0.968 (inactive)
same,normalized growth,"locus YJR066W, strain TOR1 (second series), stronger effect = lower value",0.391 (active)
same,normalized growth,"locus YJR066W, strain TOR1, stronger effect = lower value",0.78 (inactive)
same,normalized growth,[4],0.795 (active)
same,normalized growth,"locus YKL048C, strain ELM1, stronger effect = lower value",0.772 (active)
same,normalized growth,"locus YKL067W, strain YNK1, stronger effect = lower value",0.708 (active)
same,normalized growth,"locus YKL101W, strain HSL1, stronger effect = lower value",0.737 (inactive)
same,normalized growth,"locus YKL193C, strain SDS22, stronger effect = lower value",0.899 (inactive)
same,normalized growth,"locus YKL203C, strain TOR2, stronger effect = lower value",0.822 (inactive)
same,normalized growth,"locus YLR039C, strain RIC1, stronger effect = lower value",0.449 (active)
same,normalized growth,"locus YLR058C, strain SHM2 (second series), stronger effect = lower value",0.943 (inactive)
same,normalized growth,"locus YLR085C, strain ARP6, stronger effect = lower value",0.727 (active)
same,normalized growth,"locus YLR113W, strain HOG1, stronger effect = lower value",0.444 (active)
same,normalized growth,"locus YLR133W, strain CKI1, stronger effect = lower value",0.813 (inactive)
same,normalized growth,"locus YLR262C, strain YPT6, stronger effect = lower value",0.703 (active)
same,normalized growth,"locus YLR403W, strain SFP1, stronger effect = lower value",0.845 (inactive)
same,normalized growth,"locus YML070W, strain DAK1, stronger effect = lower value",0.609 (active)
same,normalized growth,"locus YML094W, strain GIM5, stronger effect = lower value",0.896 (inactive)
same,normalized growth,"locus YMR001C, strain CDC5, stronger effect = lower value",0.915 (inactive)
same,normalized growth,"locus YMR205C, strain PFK2 (second series), stronger effect = lower value",0.884 (inactive)
same,normalized growth,"locus YMR219W, strain ESC1, stronger effect = lower value",0.809 (active)
same,normalized growth,"locus YMR263W, strain SAP30, stronger effect = lower value",0.827 (active)
same,normalized growth,"locus YMR277W, strain FCP1, stronger effect = lower value",0.904 (inactive)
same,normalized growth,"locus YMR307W, strain GAS1, stronger effect = lower value",0.817 (inactive)
same,normalized growth,"locus YNL006W, strain LST8, stronger effect = lower value",0.933 (inactive)
same,normalized growth,"locus YNL020C, strain ARK1, stronger effect = lower value",0.81 (inactive)
same,normalized growth,[5],0.957 (inactive)
same,normalized growth,"locus YNL161W, strain CBK1, stronger effect = lower value",0.902 (inactive)
same,normalized growth,"locus YNL183C, strain NPR1, stronger effect = lower value",0.684 (inactive)
same,normalized growth,"locus YNL207W, strain RIO2, stronger effect = lower value",0.9 (inactive)
same,normalized growth,"locus YNL222W, strain SSU72, stronger effect = lower value",0.915 (inactive)
same,normalized growth,"locus YNL298W, strain CLA4 (second series), stronger effect = lower value",0.956 (inactive)
same,normalized growth,"locus YNL307C, strain MCK1 (second series), stronger effect = lower value",0.709 (inactive)
same,normalized growth,[6],0.913 (active)
same,normalized growth,"locus YNR030W, strain Alg12, stronger effect = lower value",0.776 (active)
same,normalized growth,"locus YOL006C, strain TOP1, stronger effect = lower value",0.831 (inactive)
same,normalized growth,"locus YOL078W, strain AVO1, stronger effect = lower value",0.902 (inactive)
same,normalized growth,"locus YOL136C, strain PFK27, stronger effect = lower value",0.697 (inactive)
same,normalized growth,"locus YOR061W, strain CKA2, stronger effect = lower value",0.735 (inactive)
same,normalized growth,"locus YOR119C, strain RIO1, stronger effect = lower value",0.838 (inactive)
same,normalized growth,"locus YOR231W, strain MKK1, stronger effect = lower value",0.572 (active)
same,normalized growth,"locus YOR329C, strain SCD5, stronger effect = lower value",0.921 (inactive)
same,normalized growth,"locus YPL031C, strain PHO85, stronger effect = lower value",0.814 (inactive)
same,normalized growth,"locus YPL055C, strain LGE1, stronger effect = lower value",0.738 (active)
same,normalized growth,"locus YPL153C, strain RAD53, stronger effect = lower value",0.351 (active)
same,normalized growth,"locus YPL204W, strain HRR25, stronger effect = lower value",0.749 (inactive)
same,normalized growth,"locus YPL209C, strain IPL1, stronger effect = lower value",0.921 (inactive)
same,normalized growth,[7],0.931 (inactive)
same,normalized growth,"locus YPL256C, strain CLN2, stronger effect = lower value",0.624 (active)
same,normalized growth,"locus YPR025C, strain CCL1, stronger effect = lower value",0.929 (inactive)
same,normalized growth,"locus YPR106W, strain ISR1, stronger effect = lower value",0.945 (inactive)
same,normalized growth,"locus YPR111W, strain DBF20, stronger effect = lower value",0.888 (inactive)
same,normalized growth,"locus YPR135W, strain CTF4, stronger effect = lower value",0.944 (inactive)
same,normalized growth,"strain NNK1, stronger effect = lower value",0.913 (inactive)
same,normalized growth,"strain TSCII, stronger effect = lower value",0.894 (inactive)
Nc1nc(SCc2ccc([N+](=O)[O-])cc2)c2ncn([C@@H]3O[C@H](CO)[C@H](O)C3O)c2n1 (stereo partly drawn),normalized growth,[1],1.01 (inactive)
same,normalized growth,"locus YAL040C, strain CLN3, stronger effect = lower value",1.02 (inactive)
same,normalized growth,"locus YCL061C, strain MRC1 (second series), stronger effect = lower value",1 (inactive)
same,normalized growth,[2],0.994 (inactive)
same,normalized growth,"locus YER002W, strain NOP16, stronger effect = lower value",1 (inactive)
same,normalized growth,[3],1.04 (inactive)
same,normalized growth,[4],0.995 (inactive)
same,normalized growth,[5],0.989 (inactive)
same,normalized growth,"locus YNL175C, strain NOP13, stronger effect = lower value",0.996 (inactive)
same,normalized growth,"locus YNL197C, strain WHI3, stronger effect = lower value",1 (inactive)
same,normalized growth,"locus YNL224C, strain SQS1, stronger effect = lower value",1 (inactive)
same,normalized growth,[6],1.02 (inactive)
same,normalized growth,"locus YOR083W, strain WHI5 (second series), stronger effect = lower value",0.998 (inactive)
same,normalized growth,[7],1 (inactive)

# — PubChem BioAssay AID1159580 (chemical genetic matrix, 2015)
